Where “and” joins values, the source holds several entries; their conditions need not be identical. Identical values can stand only once. About 79,000 compounds went through this panel and 15% of them were active in at least one assay; those are over-represented in the sample as a whole. Where a structure was tested more than once in an assay, its records may differ in their call. Calls of active or inactive are those of the source. Cut-off read from the data, not from the text of the source: active = growth inhibition above about 70%; inactive = the rest.

This assay is described as follows: NCI Yeast Anticancer Drug Screen. Data for the bub3 strain (AID 167). As to conditions: S. cerevisiae bub3 mutant strain, at 50.0 µM, stronger effect = higher value. In short, it runs like this:
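Whole-cell yeast assay. The mutant strain was incubated with compounds, and growth inhibition was determined by comparison with vehicle-treated cells.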
Turning to `OCC1OC(n2cnc3c(=S)nc[nH]c32)C(O)C1O` (configuration not stated), the growth inhibition is 14.9% (inactive) and -16.9% (inactive). Next, `CCOC(=O)C(C(=O)c1ccccc1)C(=O)c1ccccc1`: -0.95% (inactive) and 90.5% (active); `COC1/C=C\C=C(/C)C(=O)Nc2cc3nc4ccc(Br)cc4oc-3c(c2=O)CC(C)CC(OC)C(O)C(C)/C=C(\C)C1OC(N)=O` (configuration not stated): 90.7% (active).

For the molecule `Nc1ccc([N+](=O)[O-])c(S(=O)(=O)O)c1`, the growth inhibition is 78.8% (active) and -31.6% (inactive).

As to `CCOc1ccc2ccccc2c1C(Cc1ccc(Cl)cc1)NCCO` (configuration not stated), the growth inhibition is 94.7% (active).

For `O=C1C(=Cc2ccc(O)cc2)N=C(c2ccccc2)N1n1c(-c2ccccc2)nc2ccccc2c1=O`, the growth inhibition was 89.4% (active). Turning to `Cc1nc2ccccc2cc1CCl`, the growth inhibition was 32.9% (inactive). In the case of `Cc1cc(NS(=O)(=O)c2ccc(N=Nc3cc(N=Nc4ccc(S(=O)(=O)Nc5cc(C)nc(C)n5)cc4)c4c(NC(=O)C(Cl)Cl)cccc4c3OC(=O)C(Cl)Cl)cc2)nc(C)n1` (tested in a mixture with another compound) it was -21.5% (inactive) and 77.2% (active). In the case of `CCCCCCN(CCCCCC)C(=O)C1=C(C)NC(C)=C(C(=O)N(CCCCCC)CCCCCC)C1` it was 34.9% (inactive); in that of `O=[N+]([O-])Cc1cnc2nncn2n1`, 38.5% (inactive).

As to `COc1ccc(N/N=C(\CCN(C)C)c2ccccc2)cc1`, the growth inhibition was 49.2% (inactive). As for `O=C(O)/C(=C(/c1ccccc1)c1ccc(Cl)cc1)c1ccccc1`, the growth inhibition is 49.7% (inactive) and 90.3% (active). For the molecule `c1ccc([P+](CCCCCCCC[P+](c2ccccc2)(c2ccccc2)c2ccccc2)(c2ccccc2)c2ccccc2)cc1`, the growth inhibition was 91.1% (active).

Take `OCCNc1nc(NCCO)c2nc(-c3ccccc3)c(-c3ccccc3)nc2n1`: the growth inhibition is -0.8% (inactive) and 41.7% (inactive).

Regarding `OC(c1ccccc1)(c1ccccc1)c1ccccc1` (tested in a mixture with another compound), the growth inhibition was 1.15% (inactive) and 95.4% (active). For the molecule `CC(=O)Nc1c(Cl)c(Cl)c2c(c1Cl)Cc1cc(Cl)ccc1-2`, the growth inhibition is 98.3% (active).

On to `Cc1cc(C)nc(NS(=O)(=O)c2ccc(Nc3c4ccccc4nc4c(C(=O)NCCCN(CCO)CCO)cccc34)cc2)n1`, for which the growth inhibition was 78.2% (active). In the case of `CCn1c2ccccc2c2ccc(N=Cc3ccc(N(C)C)cc3)cc21` it was 70.7% (active); in that of `O=C(C(=Cc1ccccc1)C(=O)c1ccccc1)c1ccccc1`, 88% (active) and 51.6% (inactive). Regarding `c1ccc(C2=NC(c3ccccc3)=NS(S3=NC(c4ccccc4)=NC(c4ccccc4)=N3)=N2)cc1` (configuration not stated), the growth inhibition was 38% (inactive). On to `Nc1nc(-c2ccccn2)cc2ccccc12`, for which the growth inhibition is 7.35% (inactive). With `CCN(CC)CCCn1c2cc(=O)c(=O)cc-2[nH]c2cc(C)ccc21`, the growth inhibition is -8.05% (inactive).

Turning to `COc1cc(O)ccc1C(=S)SC`, the growth inhibition was -6.9% (inactive). For the molecule `O=[N+]([O-])C1=C(c2ccccc2)SC=C(c2ccccc2)S1`, the growth inhibition is 12.4% (inactive) and 84.8% (active).

As for `N#CC1(C2SCCS2=O)C2=C(C(=O)c3ccccc3C2=O)N2CCCC21` (configuration not stated), the growth inhibition is 70.2% (active).

`O=C1C=CC(=O)C(C2OC(=O)C(Br)=C2Br)=C1` (configuration not stated): the growth inhibition is 13.6% (inactive). Turning to `CN1CCN(CCCN2c3ccccc3Sc3ccc(C(F)(F)F)cc32)CC1`, the growth inhibition is 99.2% (active) and 86.2% (active). Next, `Cc1ccc(S(=O)(=O)C23C(N=NC2(C)C)C3(C)C)cc1` (configuration not stated): -45.8% (inactive); `COC(=O)C(=O)C(C(=O)C(c1ccccc1)c1ccccc1)c1nc2n(c1O)/C(=N/C(=O)Nc1ccc(Cl)cc1)N=N2` (configuration not stated): 41.2% (inactive).

Consider `O=C(O)c1ccc2c(c1)Cc1cc([N+](=O)[O-])ccc1-2`, for which the growth inhibition is 14% (inactive). Next, `O=c1[nH]c2cc([N+](=O)[O-])ccc2nc1/C=C(\O)c1ccc([N+](=O)[O-])cc1`: 4.75% (inactive) and 5.75% (inactive); `c1ccc(C(c2ccccc2)n2ccnc2)cc1`: 59.4% (inactive). Next, `c1ccc2c(c1)CNc1ccccc1-2`: 85.5% (active); `COC(=O)c1nnn(-c2ccc(S(N)(=O)=O)cc2)c1N`: -4.45% (inactive); `COC(=O)c1ccc(O)c(OC)c1`: 12.8% (inactive). Next, `O=c1[nH]c(SCc2c(Cl)c(Cl)c(Cl)c(Cl)c2Cl)nc(=S)[nH]1`: 65.8% (inactive); `Cc1nc2c(ccc3[nH]c4ccccc4c32)s1`: 91.8% (active).

For the origin of these results see PubChem BioAssay (NCI).
